Laboratory results reported in PubChem BioAssay (Tox21).
Inconclusive results are not listed. Calls of active or inactive are those of the source. Unless noted, calls come from the whole dose curve; as a rule, active = well fitted curve in the direction sought with a large enough effect in the repeat runs; inconclusive = weak or mixed curves; inactive = no such curve, though single readings can be large; an effect the other way counts as inactive or inconclusive.

What was measured:
[1] = biological target: Thyrotropin receptor (Homo sapiens) (UniProt P16473); test: qHTS assay to identify small molecule agonists of the thyroid stimulating hormone receptor (TSHR) signaling pathway (AID 1224843; calls by dose curve; note: nearly all actives have a fitted effect of over 45% in size)
Thyrotropin receptor (Homo sapiens), sequence (P16473 whole entry, looked up): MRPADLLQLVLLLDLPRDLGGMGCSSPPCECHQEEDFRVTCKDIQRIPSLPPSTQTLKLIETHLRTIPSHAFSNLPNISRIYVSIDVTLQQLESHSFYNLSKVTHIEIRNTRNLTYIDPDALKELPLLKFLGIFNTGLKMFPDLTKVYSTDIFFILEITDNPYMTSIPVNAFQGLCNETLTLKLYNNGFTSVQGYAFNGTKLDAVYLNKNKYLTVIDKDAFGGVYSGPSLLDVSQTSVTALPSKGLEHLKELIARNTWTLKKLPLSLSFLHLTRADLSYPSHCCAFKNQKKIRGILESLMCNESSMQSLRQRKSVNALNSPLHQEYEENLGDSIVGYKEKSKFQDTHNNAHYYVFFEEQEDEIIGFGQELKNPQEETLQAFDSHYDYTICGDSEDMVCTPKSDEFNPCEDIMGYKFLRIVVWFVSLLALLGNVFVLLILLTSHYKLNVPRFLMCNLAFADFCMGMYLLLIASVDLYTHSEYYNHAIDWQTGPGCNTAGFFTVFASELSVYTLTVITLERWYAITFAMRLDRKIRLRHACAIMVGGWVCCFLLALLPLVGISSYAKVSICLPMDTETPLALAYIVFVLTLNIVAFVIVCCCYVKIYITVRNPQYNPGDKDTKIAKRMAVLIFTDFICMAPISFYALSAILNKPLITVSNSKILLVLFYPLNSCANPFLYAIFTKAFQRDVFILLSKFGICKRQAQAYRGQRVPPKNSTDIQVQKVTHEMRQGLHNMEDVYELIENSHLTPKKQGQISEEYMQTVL
Procedure, shortened: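 Cell line HEK293 with TSHR; density 800/well. Exposure 30 min RT. Readout HTRF cAMP (cAMP-d2/anti-cAMP-cryptate), 1 h RT before reading.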

[2] = qHTS assay to identify small molecule agonists of the hypoxia (HIF-1) signaling pathway - cell viability counter screen (AID 1224844; calls by dose curve; note: nearly all actives have a fitted effect of over 50% in size)
Procedure, shortened: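 ME-180 HRE-bla cells, 2,000/well, 0.5% dialyzed FBS; 5 hr settle, 17 hr compound at 37C/5% CO2; CCF4-AM reporter read first, then CellTiter-Glo luminescence after 30 min RT.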

[3] = qHTS assay to identify small molecule agonists of H2AX (AID 1224845; active = well fitted activation curve with a large enough effect in the signal ratio in the repeat runs, not every such curve was filed as active; the % refers to the signal ratio)
Procedure, shortened: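 Wild-type CHO-K1 cells plated overnight, then exposed 3 hr at 37C to compounds at 15 concentrations (0.76% DMSO). Lysed, then HTRF anti-pH2AX(S139)-cryptate/anti-H2AX-d2 detection after 24 hr at room temperature; emissions 665 and 620 nm.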

[4] = qHTS assay to identify small molecule agonists of the hypoxia (HIF-1) signaling pathway (AID 1224846; active = well fitted activation curve with a large enough effect in the signal ratio in the repeat runs, not every such curve was filed as active; the % refers to the signal ratio)
Procedure, shortened: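 Cell line: CellSensor HRE-bla ME-180; 2,000 cells/well; 0.5% dialyzed FBS; 5 h preincubation; DMSO compound pin transfer; 17 h, 37C, 5% CO2; CCF4-AM added; bla FRET signal scored for activation.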

[5] = qHTS assay to identify small molecule agonists of H2AX - cell viability counter screen (AID 1224847; calls by dose curve; note: top concentration of the series differs between compounds; nearly all actives have a fitted effect of over 30% in size)
Procedure, shortened: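 Read-out: CellTiter-Glo luminescence, 30 min RT. Cells: wild-type CHO-K1, 1000/well, 10% FBS, plated overnight at 37C. Treatment: 15 concentrations, 3 hr, 37C, 0.76% DMSO.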

[6] = qHTS assay to identify small molecule antagonists of the estrogen related receptor (ERR) signaling pathway from Tox21 library (AID 1224848); note: nearly all actives have a fitted effect of over 50% in size; note: potency is the fitted concentration of half-maximal effect
Procedure, shortened: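 Screening used an ERR reporter line supplied by NTP, exposed for 18 h at 37 C to library compounds delivered in DMSO. Signal was luciferase luminescence developed with ONE-Glo at room temperature for 30 min.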

[7] = qHTS assay to identify small molecule agonists of the estrogen related receptor (ERR) signaling pathway from Tox21 library (AID 1224849; calls by dose curve; note: nearly all actives have a fitted effect of over 15% in size); conditions: ERR reporter cell line, ONE-Glo luciferase, 18 h; at 92.4 µM (top of the series) unless noted
Procedure, shortened: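 ERR cells, 6 h pre-incubation 37 C/5% CO2; cpd in DMSO pinned; 18 h 37 C; ONE-Glo added, 30 min RT; luminescence read. Agonist mode, qHTS.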

[8] = qHTS RealTime-Glo MT Cell Viability Assay in HepG2 cells - 24 hour (AID 1224867); note: nearly all actives have a fitted effect of over 50% in size
Procedure, shortened: (§1)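 Cell number in HepG2 cultures estimated from NanoLuc luminescence generated by metabolic reduction of a prosubstrate by living cells. The homogeneous, nonlytic format allowed repeated reads at 0, 8, 16, 24, 32 and 40 h of compound exposure.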

[9] = qHTS RealTime-Glo MT Cell Viability Assay in HEK293 cells - 32 hour (AID 1224868); note: nearly all actives have a fitted effect of over 50% in size; note: potency is the fitted concentration of half-maximal effect
Procedure, shortened: (§2)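 Homogeneous bioluminescent viability format in HEK293 cells (600 cells/well). Following 5 h at 37 C/5% CO2, 23 nL compound was pintooled; the signal was measured repeatedly during 40 h incubation.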

[10] = A CellTox Green Cytotoxicity Assay to monitor cytotoxicity in HEK293 cells - 0 hour (AID 1224869); note: nearly all actives have a fitted effect of over 50% in size
Procedure, shortened: (§3)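 Nonlytic real-time cytotoxicity: HEK293 + CellTox Green reagent plated, 5 h preincubation, pintool compound addition (23 nL in DMSO), 37 C for 40 h, fluorescence measured at successive time points.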

[11] = qHTS RealTime-Glo MT Cell Viability Assay in HepG2 cells - 40 hour (AID 1224870); note: nearly all actives have a fitted effect of over 50% in size
Procedure, shortened: (§4)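 HepG2 cells mixed with RealTime-Glo MT reagents (NanoLuc plus cell-permeant prosubstrate) were seeded at 600 cells/well, incubated 5 h at 37 C/5% CO2, then pinned with compounds in DMSO; nonlytic luminescence tracked viability during 40 h treatment.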

[12] = qHTS RealTime-Glo MT Cell Viability Assay in HEK293 cells - 16 hour (AID 1224872); note: nearly all actives have a fitted effect of over 50% in size; note: potency is the fitted concentration of half-maximal effect
Procedure, shortened: as §2

[13] = qHTS RealTime-Glo MT Cell Viability Assay in HepG2 cells - 8 hour (AID 1224873); note: nearly all actives have a fitted effect of over 55% in size
Procedure, shortened: as §4

[14] = qHTS RealTime-Glo MT Cell Viability Assay in HEK293 cells - 40 hour (AID 1224874); conditions: RealTime-Glo luminescence; max response: hits give low values; note: nearly all actives have a fitted effect of over 50% in size; note: potency is the fitted concentration of half-maximal effect
Procedure, shortened: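 Cells were seeded together with NanoLuc luciferase and a prosubstrate that viable cells reduce to a luciferase substrate. After a 5 h incubation at 37 C/5% CO2, compounds were added and luminescence was measured repeatedly during 40 h of treatment.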

[15] = A CellTox Green Cytotoxicity Assay to monitor cytotoxicity in HEK293 cells - 24 hour (AID 1224875); note: nearly all actives have a fitted effect of over 45% in size; note: potency is the fitted concentration of half-maximal effect
Procedure, shortened: as §3

[16] = qHTS RealTime-Glo MT Cell Viability Assay in HepG2 cells - 32 hour (AID 1224877); note: nearly all actives have a fitted effect of over 55% in size
Procedure, shortened: as §1

[17] = A CellTox Green Cytotoxicity Assay to monitor cytotoxicity in HepG2 cells - 24 hour (AID 1224878); note: nearly all actives have a fitted effect of over 45% in size
Procedure, shortened: (§5)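 Read-out is fluorescence of a cyanine dye excluded from live cells that stains DNA of dead HepG2 cells, with signal proportional to cytotoxicity. Plates were read at 0, 8, 16, 24, 32 and 40 h after compound addition.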

[18] = A CellTox Green Cytotoxicity Assay to monitor cytotoxicity in HepG2 cells - 40 hour (AID 1224879); note: nearly all actives have a fitted effect of over 40% in size
Procedure, shortened: as §5

[19] = A CellTox Green Cytotoxicity Assay to monitor cytotoxicity in HEK293 cells - 40 hour (AID 1224871); note: nearly all actives have a fitted effect of over 45% in size; note: potency is the fitted concentration of half-maximal effect
Procedure, shortened: as §3

[20] = A CellTox Green Cytotoxicity Assay to monitor cytotoxicity in HepG2 cells - 16 hour (AID 1224876); note: nearly all actives have a fitted effect of over 45% in size
Procedure, shortened: as §5
% is set by controls: 0 for no effect and ±100 for the full control effect.

O=C=Nc1ccc(Cl)c(Cl)c1
active: Potency [6] 26.9 µM
inactive: Potency [1] | Potency [2] | Potency [3] | outcome [4] | Potency [5] | activity change, positive = activation [7] -41% | Potency [8] | Potency [9] | Potency [10] | Potency [11] | Potency [12] | Potency [13] | max response [14] -3.97% | Potency [15] | Potency [16] | Potency [17] | Potency [18]

Cc1cc(C)cc(N)c1
inactive: Potency [1] | Potency [2] | Potency [3] | outcome [4] | Potency [5] | Potency [8] | Potency [9] | Potency [11] | Potency [19] | Potency [12] | Potency [13] | Potency [15] | Potency [20] | Potency [16] | Potency [17] | Potency [18]

CO/N=C(/C(=O)N[C@@H]1C(=O)N2C(C(=O)O)=C(COC(N)=O)CS[C@H]12)c1ccco1
inactive: Potency [1] | Potency [2] | Potency [3] | outcome [4] | Potency [5] | Potency [8] | Potency [9] | Potency [10] | Potency [11] | Potency [19] | Potency [12] | Potency [13] | max response [14] 10.8% | Potency [15] | Potency [20] | Potency [16] | Potency [17] | Potency [18]

CCCCCC#CC(=O)OC
inactive: Potency [1] | Potency [2] | Potency [3] | outcome [4] | Potency [5] | Potency [6] | Potency [10] | Potency [11] | Potency [19] | Potency [12] | Potency [15] | Potency [20] | Potency [16] | Potency [17] | Potency [18]

CCCCCC[C@@H](O)C/C=C\CCCCCCCC(=O)O
inactive: Potency [1] | Potency [2] | Potency [3] | outcome [4] | Potency [5] | Potency [6] | activity change, positive = activation [7] -0.13% | Potency [8] | Potency [9] | Potency [10] | Potency [11] | Potency [19] | Potency [12] | Potency [13] | max response [14] 13.2% | Potency [15] | Potency [20] | Potency [17] | Potency [18]

C1C[C@@H]2[C@H]3CC[C@H](C3)[C@@H]2C1
inactive: Potency [1] | Potency [2] | Potency [3] | outcome [4] | Potency [5] | Potency [9] | Potency [10] | Potency [11] | Potency [19] | Potency [12] | Potency [13] | max response [14] -10.1% | Potency [15] | Potency [16] | Potency [17] | Potency [18]

CCC=CC#N
inactive: Potency [1] | Potency [2] | Potency [3] | outcome [4] | Potency [5] | Potency [8] | Potency [9] | Potency [10] | Potency [11] | Potency [19] | Potency [12] | Potency [13] | max response [14] 10.8% | Potency [15] | Potency [16] | Potency [17] | Potency [18]

CC(C)C=O
inactive: Potency [1] | Potency [2] | Potency [3] | outcome [4] | Potency [5] | Potency [6] | activity change, positive = activation [7] 0.557% | Potency [8] | Potency [9] | Potency [10] | Potency [11] | Potency [19] | Potency [12] | Potency [13] | max response [14] 0.0745% | Potency [15] | Potency [16] | Potency [17] | Potency [18]

CCC(C)COC(C)=O (stereo not drawn)
inactive: Potency [1] | Potency [2] | Potency [3] | outcome [4] | Potency [5] | Potency [6] | activity change, positive = activation [7] 1.45% | Potency [9] | Potency [10] | Potency [11] | Potency [19] | Potency [12] | Potency [13] | Potency [15] | Potency [20] | Potency [16] | Potency [17] | Potency [18]

CCC1(CO)COCOC1
inactive: Potency [1] | Potency [2] | Potency [3] | outcome [4] | Potency [5] | Potency [6] | activity change, positive = activation [7] 7.78% | Potency [8] | Potency [9] | Potency [10] | Potency [11] | Potency [19] | Potency [12] | Potency [13] | max response [14] -7.69% | Potency [15] | Potency [20] | Potency [16] | Potency [17] | Potency [18]

COc1cc(N)c(Cl)cc1C(=O)NC1CCN(CCCOc2ccc(F)cc2)CC1OC (stereo not drawn)
active: Potency [6] 11.9 µM | Potency [9] 3.01 µM | Potency [12] 2.39 µM | Potency [14] 3.01 µM
inactive: Potency [1] | Potency [2] | Potency [3] | activity change, positive = activation [7] -39.2% [at 42.5 µM] | Potency [8] | Potency [10] | Potency [11] | Potency [19] | Potency [13] | Potency [15] | Potency [20] | Potency [17]

Cc1ccccc1N=C(N)Nc1ccccc1C
inactive: Potency [1] | Potency [2] | outcome [4] | Potency [5] | Potency [6] | activity change, positive = activation [7] -3.25% | Potency [8] | Potency [9] | Potency [10] | Potency [11] | Potency [19] | Potency [12] | Potency [13] | Potency [15] | Potency [20] | Potency [16] | Potency [17] | Potency [18]

OC1(c2ccccc2)CCNCC1
inactive: Potency [1] | Potency [2] | Potency [3] | Potency [5] | Potency [6] | activity change, positive = activation [7] 5.89% [at 42.5 µM] | Potency [8] | Potency [9] | Potency [10] | Potency [11] | Potency [19] | Potency [12] | Potency [13] | max response [14] 5.53% | Potency [15] | Potency [20] | Potency [17] | Potency [18]

CCCCN1CCCC1C(=O)Nc1c(C)cc(C)cc1C (stereo not drawn)
active: Potency [19] 16.9 µM | Potency [15] 15.1 µM
inactive: Potency [1] | Potency [2] | Potency [3] | Potency [5] | Potency [8] | Potency [10] | Potency [11] | Potency [13] | Potency [16]

CCc1ccccc1
inactive: Potency [1] | Potency [2] | Potency [3] | Potency [5] | Potency [8] | Potency [9] | Potency [10] | Potency [11] | Potency [12] | Potency [13] | Potency [15] | Potency [20] | Potency [17] | Potency [18]
